FLuc modulator: inhibits or activates purified firefly luciferase, miR-21 counter-screen; Potency, µM (highest dose often 57.5 µM), inactives show at the top dose activity change, negative = inhibition, most hits filed as inhibitors; purified FLuc, Km substrates, luminescence inhibition; 6.9% of 360,000 active;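 also: plate controls were vehicle for no effect and reference inhibitor for full effect; nearly all actives have a fitted effect of over 55% in size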
Target sequence (P08659 whole entry, looked up): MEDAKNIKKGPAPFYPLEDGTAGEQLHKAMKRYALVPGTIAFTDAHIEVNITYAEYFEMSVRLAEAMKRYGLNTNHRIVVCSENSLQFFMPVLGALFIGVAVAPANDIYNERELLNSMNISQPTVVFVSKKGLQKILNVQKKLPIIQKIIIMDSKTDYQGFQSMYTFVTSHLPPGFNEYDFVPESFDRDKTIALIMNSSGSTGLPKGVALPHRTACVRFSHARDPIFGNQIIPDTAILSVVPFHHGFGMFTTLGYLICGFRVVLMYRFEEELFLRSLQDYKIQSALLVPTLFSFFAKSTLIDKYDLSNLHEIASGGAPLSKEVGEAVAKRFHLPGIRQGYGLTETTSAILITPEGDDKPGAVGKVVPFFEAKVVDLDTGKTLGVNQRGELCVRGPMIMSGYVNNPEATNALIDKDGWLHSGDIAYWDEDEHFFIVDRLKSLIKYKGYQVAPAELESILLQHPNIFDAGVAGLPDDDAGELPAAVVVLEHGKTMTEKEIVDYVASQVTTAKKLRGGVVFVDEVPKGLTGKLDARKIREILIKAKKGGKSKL
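Purified P. pyralis luciferase (10nM final) with 10uM D-luciferin and 10uM ATP (Km levels) in 50mM Tris acetate pH 7.5, 10mM Mg acetate, 0.01% Tween-20, 0.05% BSA; qHTS 6-point titration, ~60 µM downward; luminescence read.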
ELG1 genotoxic: inducers of genotoxicity in HEK293T ELG1-luciferase cells; HEK293T ELG1-luciferase reporter, luminescence, 16 h; Potency, µM (top dose mostly 46 µM), for inactives: at the top dose activity change, positive = activation, usual class: activators; 1.3% of 330,000 active; AID 504466; also: % of control where 0% means no effect; nearly all actives have a fitted effect of over 60% in size
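DMSO vehicle served as control against compound-treated ELG1-luciferase HEK293T cells; exposure lasted 16 hr at 37 °C and 5% CO2, followed by ONE-Glo luminescence detection after 30 min.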
NPC1 promoter act: activators of NPC1 promoter; Huh7 NPC1 promoter luciferase reporter, 24 h; Potency, µM (top dose mostly 9.22 µM), without a hit: at the top dose activation, usual class: activators; 2.4% of 320,000 active; AID 485313; also: % of control where 0% means no effect; nearly all actives have a fitted effect of over 60% in size
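Luminescence read-out of NPC1 promoter-driven luciferase in stably transfected Huh7 cells; compounds delivered in DMSO and left 24 h at 37C, 5% CO2, qHTS titration format.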
Rab9 promoter act: activators of Rab9 promoter | Huh7 Rab9 promoter-luciferase reporter, luminescence, 24 h | Potency, µM (titrated, usually from 9.22 µM), inactives show at the highest dose activation, negative = inhibition, usual class: activators | 2.8% of 320,000 active; also: % of control where 0% means no effect; nearly all actives have a fitted effect of over 60% in size
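Stable Rab9-luc Huh7, 1500 cells/well, 2 h settle; cmpd in DMSO, 24 h, 37 °C/5% CO2; luciferase reagent 10 min RT; luminescence.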
SMN2 splice enh: increases expression of the SMN2 splice variant | Potency, µM (series often up to 46.1 µM), without a hit: top-dose activity change, positive = activation, usual class: activators | 2.8% of 210,000 active | AID 1458 | HEK293 SMN2-luciferase splicing reporter, luminescence, 30-36 h; also: % of control where 0% means no effect; nearly all actives have a fitted effect of over 55% in size
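qHTS luciferase splicing reporter: luminescence rises when SMN2 exon 7 is included in transfected HEK293 cells. Compound exposure lasted 30-36 h at 37C, with 4.5 mM final sodium butyrate as control, followed by a ONE-Glo read.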
p53 reactivator: re-activators of mutant p53. H1299 p53-A138V BP100-luciferase reporter, luminescence, 24 h. Potency, µM (doses to about 92.2 µM), for inactives: top-dose activity change, positive = activation, actives largely listed as activators. 0.063% of 320,000 active. AID 504706; also: % of control where 0% means no effect; nearly all actives have a fitted effect of over 45% in size
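H1299 (p53-null), stable ts p53-A138V + BP100-Luc; 1000 cells/well, Opti-MEM/10% FBS; cpd 4 pt, 1:5; 24 h, 37 deg C, 5% CO2; detection reagent 10 min RT; luminescence.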
The depositor's hits bear a star; ! = not active in a repeat. The list is not random: actives were taken first. Their share in the collection is about 7.3%. Calls follow the shape of the dose curve; as a rule, active = well fitted curve in the direction sought with a large enough effect; inconclusive = small, poorly fitted or top-dose-only effect, or another doubt; inactive = no such curve, though single readings can be large; an effect the other way counts as inactive or inconclusive. Potency is read from the fitted curve at half-maximal effect.

How did CNC(=O)C1CCN(Cc2cc3ccccc3n2Cc2cccc(C)c2)CC1 do in these assays?
FLuc modulator: 2%

Results for O=C(O)CCCC(=O)Nc1ccc(N2CCCC2)cc1 ?
FLuc modulator: 15µM*; ELG1 genotoxic: 1%; NPC1 promoter act: 4%; Rab9 promoter act: 6%; SMN2 splice enh: -12%; p53 reactivator: -1%

Results for N#Cc1cccc(NC(=O)N2CCCC3(CCN(C(=O)c4ccco4)CC3)C2)c1 ?
SMN2 splice enh: -15%

How did COc1ccc(C(=O)NCCn2cc(SCC(N)=O)c3ccccc32)cc1 do in these assays?
FLuc modulator: 15µM*; ELG1 genotoxic: 4%; NPC1 promoter act: 12%; Rab9 promoter act: 22%; p53 reactivator: 0%

How did O=C(c1ccccc1)N1CCc2cc(CNS(=O)(=O)c3ccc(Cl)s3)ccc21 do in these assays?
FLuc modulator: 0%

Results for CCOC(=O)Cn1c(=O)c2c(nc3n2CCN3c2ccc(CC)cc2)n(C)c1=O ?
FLuc modulator: 13µM*

How did Cc1ccc(Cn2cccc(NC(=O)NCc3ccccc3)c2=O)cc1 do in these assays?
FLuc modulator: inconclusive; ELG1 genotoxic: -5%; NPC1 promoter act: -4%; Rab9 promoter act: -4%; SMN2 splice enh: -20%; p53 reactivator: -1%

What do the screens show for `Cc1sc2nc(SCC(=O)NCCOCCO)nc(N)c2c1C`?
FLuc modulator: 0%; ELG1 genotoxic: 2%; NPC1 promoter act: -2%; Rab9 promoter act: -2%; p53 reactivator: 3%

How did O=C(NC12CC3CC(CC(C3)C1)C2)c1ccc(-c2ccc(Cl)cc2)o1 do in these assays?
FLuc modulator: inconclusive; ELG1 genotoxic: inconclusive; NPC1 promoter act: inconclusive; Rab9 promoter act: 3.2µM*; SMN2 splice enh: 16µM*; p53 reactivator: inconclusive

How did CSc1ccc(Cc2ccc(Cl)cc2Cl)nn1 do in these assays?
FLuc modulator: 17µM*; ELG1 genotoxic: 12%; NPC1 promoter act: 28%; Rab9 promoter act: inconclusive; SMN2 splice enh: -11%; p53 reactivator: inconclusive

How did O=C(NCCc1ccccn1)c1nc(Cn2cc(Br)cn2)no1 do in these assays?
FLuc modulator: 3%; ELG1 genotoxic: 0%; NPC1 promoter act: 1%; Rab9 promoter act: 0%; p53 reactivator: -4%

What do the screens show for `COc1ccc(C(=O)Nc2nnc(CCc3ccccc3)s2)c(OC)c1`?
FLuc modulator: inconclusive; ELG1 genotoxic: 7%; NPC1 promoter act: -3%; Rab9 promoter act: 3%; p53 reactivator: -31%

How did Nc1n[nH]c(-c2ccc(F)cc2)n1 do in these assays?
FLuc modulator: 6%; ELG1 genotoxic: 5%; NPC1 promoter act: -3%; Rab9 promoter act: -4%; SMN2 splice enh: 14%; p53 reactivator: 24%

What do the screens show for `COc1ccc(/C=C2\SC(=O)N(CC(=O)NCCCn3ccnc3)C2=O)cc1`?
FLuc modulator: 9.5µM*; ELG1 genotoxic: 13%; NPC1 promoter act: 27%; Rab9 promoter act: 29%; p53 reactivator: inconclusive

What do the screens show for `Cc1ccc(-c2ccc(=O)n(CC(=O)Nc3ccc(F)c(Cl)c3)n2)cc1C`?
FLuc modulator: -3%

What do the screens show for `O=C(CN1C=NS(=O)(=O)c2ccccc21)Nc1ccc(Br)cc1`?
FLuc modulator: 8%

How did CCOc1ccc(CNCCN2CCCC2)cc1 do in these assays?
FLuc modulator: 6%; ELG1 genotoxic: -6%; NPC1 promoter act: 1%; Rab9 promoter act: -8%

What do the screens show for `CN1N=C(/C=C/c2ccccc2)CCC1=O`?
FLuc modulator: inconclusive; ELG1 genotoxic: inconclusive; NPC1 promoter act: -24%; Rab9 promoter act: inconclusive; SMN2 splice enh: inconclusive; p53 reactivator: 9%

How did Clc1ccc(-c2cn3cc(Cl)ccc3n2)cc1 do in these assays?
FLuc modulator: 0.27µM*; ELG1 genotoxic: 1.3µM*; NPC1 promoter act: 3.5µM*; Rab9 promoter act: 0.79µM*; p53 reactivator: 0%

Results for CCOc1cc(C(=O)Nc2ccc3c(c2)n(C)c(=O)c(=O)n3C)cc(OCC)c1OCC ?
FLuc modulator: -2%; SMN2 splice enh: 4%

Results for CCC(=O)Nc1ccc(-c2nc3ccccc3c(=O)o2)cc1 ?
FLuc modulator: 1.3µM*; ELG1 genotoxic: -11%; NPC1 promoter act: -1%; Rab9 promoter act: 4%; SMN2 splice enh: -5%; p53 reactivator: 2%

What do the screens show for `COc1ccc2c(c1OC)C(=O)N(c1cccc(NC(C)=O)c1)C2`?
FLuc modulator: 11µM*; ELG1 genotoxic: inconclusive; NPC1 promoter act: 14%; Rab9 promoter act: 21%; p53 reactivator: 12%

How did N#CC1(NC(=O)CSc2nnc(-c3ccccc3F)n2N)CCCCC1 do in these assays?
FLuc modulator: 1%; ELG1 genotoxic: -2%; NPC1 promoter act: -2%; Rab9 promoter act: 3%; p53 reactivator: -8%

How did COc1cccc(C(=O)Nc2nc(-c3ccncc3)cs2)c1 do in these assays?
FLuc modulator: -11%; ELG1 genotoxic: 1%; NPC1 promoter act: 3%; Rab9 promoter act: 14%; SMN2 splice enh: -57%; p53 reactivator: -7%

What do the screens show for `CCn1ccc(C(=O)Oc2ccc(C(C)C)cc2)n1`?
FLuc modulator: 2.7µM*; ELG1 genotoxic: inconclusive; NPC1 promoter act: 0%; Rab9 promoter act: -3%; SMN2 splice enh: 1%; p53 reactivator: 12%

Results for Cc1ccc(S(=O)(=O)N(C)C)cc1NC(=O)CN1C(=O)NC2(CCCc3ccccc32)C1=O (configuration not stated) ?
FLuc modulator: -1%; ELG1 genotoxic: 0%; NPC1 promoter act: -2%; Rab9 promoter act: 2%; SMN2 splice enh: -3%; p53 reactivator: -1%

Results for Cc1cc(-c2nnc(SCC(=O)Nc3ccc(C)c(C)c3)n2N)n[nH]1 ?
FLuc modulator: 11µM*; ELG1 genotoxic: 1%; NPC1 promoter act: 18%; Rab9 promoter act: 6%; p53 reactivator: -2%

From PubChem
